This is an account of results in PubChem BioAssay (NCATS).

Results filed as inconclusive are left out. Where a call stands in place of a potency, no number is given. Activity calls are given as the source filed them. The call rests on the fitted dose curve; in most records, active means well fitted inhibition curve with a large enough effect; inconclusive means small, poorly fitted or top-dose-only effect; inactive means flat fitted curve, though single readings scatter.
Potency means the concentration at half of the fitted maximal effect.

This experiment deals with Zika virus NS2B-NS3 protease. Kind of experiment: Primary screen GU AMC qHTS for Zika virus inhibitors (AID 1347154). Further: nearly all actives have a fitted effect of over 70% in size. Conditions: Zika NS2B-NS3 unlinked protease, AMC fluorogenic substrate; series mostly up to 54.1 µM. Put shortly:
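Unlinked Zika NS2B hydrophilic domain–NS3 protease complex at 25 nM in 10 mM Tris-HCl pH 8.0, 0.01% Tween 20, with an AMC peptide substrate. Fluorescence change (340/450 nm) over 15 min at room temperature, normalized to controls, fitted to 4-parameter Hill.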
As for `COc1cc2c(cc1OC)[C@@H]1CC(=O)[C@@H](CC(C)C)CN1CC2`, the Potency result is “inactive”. In the case of `CCCCCCCCCCCCCCNCCO`, the Potency result was “inactive”.

On to `CCN1CCN(c2cc3c(cc2F)c(=O)c(C(=O)O)cn3C2CC2)CC1`, for which the Potency entry was “inactive”. On to `CCCN1CCCC[C@H]1C(=O)Nc1c(C)cccc1C`, for which the Potency entry is “inactive”. With `N[C@H](Cc1c[nH]c2ccccc12)C(=O)O`, the Potency result is “inactive”. Under `O=C(CCN1CCC(c2ccccc2)C1)c1ccc2c(c1)OCCO2` (stereo not drawn) stands “inactive”; under `COc1c2occc2c(OC)c2c(=O)cc(C)oc12`, “inactive”. For `C#C[C@]1(O)CC[C@H]2[C@@H]3CCC4=CC(=O)CC[C@@H]4[C@H]3CC[C@@]21C`, the Potency result was “inactive”. On to `COc1cc2c(cc1OC)C(=O)C(CC1CCN(Cc3ccccc3)CC1)C2` (stereo not drawn), for which the Potency result is “inactive”.

Take `Cc1cc(N)c2cc(NC(=O)Nc3ccc4nc(C)cc(N)c4c3)ccc2n1`: the Potency was 14.1 µM (active). Regarding `O=C(N/N=C/c1ccccc1O)c1ccncc1`, the Potency result is “inactive”.

For `CC1(C)O[C@@H]2[C@@H](CO[C@@]3(COS(N)(=O)=O)OC(C)(C)O[C@@H]23)O1`, the Potency result was “inactive”. As to `CCC(=O)c1c(O)cc(O)cc1O`, the Potency entry was “inactive”. For the compound `Cc1ccnc(NS(=O)(=O)c2ccc(N)cc2)n1`, the Potency result is “inactive”. With `COc1ccc(/C=C/C(=O)c2ccc(OC)cc2OC)cc1`, the Potency result is “inactive”.

As to `CCCCCCCCCCCCCCCC[N+](C)(C)CC`, the Potency entry was “inactive”.

Consider `O=C1[C@H]2CCCC[C@H]2C(=O)N1CCCCN1CCN(c2nsc3ccccc23)CC1`, for which the Potency result is “inactive”. For the compound `O=C(OCC(O)CO)c1ccccc1Nc1ccnc2cc(Cl)ccc12` (stereo not drawn), the Potency result is “inactive”.

For the compound `CNCC[C@@H](Oc1ccccc1C)c1ccccc1`, the Potency entry is “inactive”. Regarding `Cc1cc(=O)n(-c2ccccc2)n1C`, the Potency entry is “inactive”.

As for `CC(=O)Nc1c(I)cc(I)c(C(=O)O)c1I`, the Potency entry is “inactive”.

For the compound `Cc1c(C)n(Cc2ccccc2)c2ccc(C(=O)OCCN(C)C)cc12`, the Potency entry was “inactive”. As for `CCOC(=O)[C@H](CCc1ccccc1)N[C@@H](C)C(=O)N1Cc2ccccc2C[C@H]1C(=O)O`, the entry is “inactive”.
